Assay results taken from PubChem BioAssay AID1347420 (Sanford-Burnham Center for Chemical Genomics, 2020).
Among all 1,300 compounds or so, about 980 (75%) were called active. Not shown: some 4% with an inconclusive outcome. This is one part of the list. A number with no mark means an inactive call.

The compounds below were run against Sulfhydryl oxidase 1 (Homo sapiens) (UniProt O00391) (assay: inhibition of human sulfhydryl oxidase QSOX1 – biochemical, HyperBlu H2O2 luminescence, HTS, primary screen (AID 1347420; note: values above 100% were filed as inconclusive)). Conditions: recombinant QSOX1, HyperBlu H2O2 luminescence; at 12.5 µM; hits give high values; active = any value above zero.
Sulfhydryl oxidase 1 (Homo sapiens), sequence (O00391 whole entry, looked up): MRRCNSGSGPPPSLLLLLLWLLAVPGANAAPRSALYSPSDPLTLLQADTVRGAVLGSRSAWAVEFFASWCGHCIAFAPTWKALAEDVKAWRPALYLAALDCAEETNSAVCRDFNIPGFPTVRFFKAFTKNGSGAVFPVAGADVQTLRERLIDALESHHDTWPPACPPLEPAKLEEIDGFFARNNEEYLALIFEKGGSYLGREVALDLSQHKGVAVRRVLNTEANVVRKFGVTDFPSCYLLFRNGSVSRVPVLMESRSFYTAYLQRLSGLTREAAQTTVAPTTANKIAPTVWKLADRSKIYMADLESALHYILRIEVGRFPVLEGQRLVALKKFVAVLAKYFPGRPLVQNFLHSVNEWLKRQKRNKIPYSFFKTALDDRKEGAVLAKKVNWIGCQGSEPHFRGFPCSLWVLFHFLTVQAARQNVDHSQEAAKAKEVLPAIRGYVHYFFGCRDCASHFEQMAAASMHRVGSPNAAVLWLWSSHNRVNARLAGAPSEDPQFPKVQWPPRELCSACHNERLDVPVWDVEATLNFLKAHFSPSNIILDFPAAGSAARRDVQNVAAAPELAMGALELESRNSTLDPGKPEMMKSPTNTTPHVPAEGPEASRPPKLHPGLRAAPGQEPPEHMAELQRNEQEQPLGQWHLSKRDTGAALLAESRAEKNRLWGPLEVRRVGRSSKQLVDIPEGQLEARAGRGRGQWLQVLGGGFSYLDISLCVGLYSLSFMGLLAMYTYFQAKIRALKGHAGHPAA

| Compound | inhibition |
| --- | --- |
| Cc1ccc(S(=O)(=O)/C=C/C#N)cc1 | 10.5% (active) |
| COc1ccc(CCN(C)CCCC(C#N)(c2ccc(OC)c(OC)c2)C(C)C)cc1OC (centres undefined) | 9.1% (active) |
| C[C@]12C=CC(=O)C=C1CC[C@@H]1C2=CC[C@]2(C)[C@@H](C(=O)CN3CCN(c4cc(N5CCCC5)nc(N5CCCC5)n4)CC3)CC[C@@H]12 | 21.5% (active) |
| COc1cc(C(O)CO)ccc1O (centres undefined) | 13.7% (active) |
| CC(N)C1CCC(C(=O)Nc2ccncc2)CC1 (centres undefined) | 23% (active) |
| O=C(O)c1cc2cc(Cc3cccnc3)ccc2o1 | 12.1% (active) |
| CC(CCc1ccccc1)NCC(O)c1ccc(O)c(C(N)=O)c1 (centres undefined) | 12.9% (active) |
| CN1Cc2sccc2C(c2ccc(O)c(O)c2)C1 (centres undefined) | 84.1% (active) |
| COCCCC/C(=N\OCCN)c1ccc(C(F)(F)F)cc1 | 9.6% (active) |
| COC(=O)C1=C(C)NC(C)=C(C(=O)OC)C1c1ccccc1[N+](=O)[O-] | 54.9% (active) |
| Brc1c(NC2=NCCN2)ccc2nccnc12 | 21.8% (active) |
| CC(C)(C)NCC(O)c1ccc(O)c(CO)c1 (centres undefined) | 17.3% (active) |
| CN1CC(=O)N/C1=N\C(=O)Nc1cccc(Cl)c1 | -0.6% |
| C#CC(N)CCC(=O)O (centres undefined) | 13.5% (active) |
| Cc1oncc1C(=O)Nc1ccc(C(F)(F)F)cc1 | -3.1% |
| Clc1ccc(C(c2ccccc2Cl)C(Cl)Cl)cc1 (centres undefined) | 69.1% (active) |
| CCCOC(=O)c1c(-c2ccccc2)nc(CC)c(C(=O)SCC)c1CCC | -2.7% |
| Nc1nc(OCc2ccccc2)c2[nH]cnc2n1 | 5.5% (active) |
| CN[C@H](CC(C)C)C(=O)N[C@H]1C(=O)N[C@@H](CC(N)=O)C(=O)N[C@H]2C(=O)N[C@H]3C(=O)N[C@H](C(=O)N[C@H](C(=O)O)c4cc(O)cc(O)c4-c4cc3ccc4O)[C@H](O)c3ccc(c(Cl)c3)Oc3cc2cc(c3O[C@@H]2O[C@H](CO)[C@@H](O)[C@H](O)[C@H]2O[C@H]2C[C@](C)(N)[C@H](O)[C@H](C)O2)Oc2ccc(cc2Cl)[C@H]1O | -8.2% |
| CCCCCCCCc1ccc(-c2ccc(C(=O)O)cc2)cc1 | 14.5% (active) |
| CN(C)CCOC(c1ccccc1)c1ccccc1 | 15.9% (active) |
| COc1ccc(NC=O)c(C(=O)CCNC(C)=O)c1 | -9.8% |
| N=c1ccn2c(n1)OC1C(O)[C@@H](CO)O[C@H]12 (some centres undefined) | 6.1% (active) |
| Nc1cc(Cl)c(NC2=NCCN2)c(Cl)c1 | 23.9% (active) |
| CN(C)c1nc2c(Br)c(Br)c(Br)c(Br)c2[nH]1 | 46.6% (active) |

| Compound | inhibition |
| --- | --- |
| COC1=C(OC)C(=O)c2ccccc2C1=O | 37.3% (active) |
| C[C@@H](CN1CCC(Cc2ccccc2)CC1)[C@@H](O)c1ccc(O)cc1 | 3.7% (active) |
| NCCNS(=O)(=O)c1cccc2c(Cl)cccc12 | 0.7% (active) |
| NS(=O)(=O)c1cc2c(cc1Cl)NC=NS2(=O)=O | 4.3% (active) |
| OC[C@H]1NC[C@@H](O)[C@@H]1O | 10.5% (active) |
| CC[C@H]1CN2CCc3cc(OC)c(OC)cc3[C@@H]2C[C@@H]1C[C@H]1NCCc2cc(OC)c(OC)cc21 | 13% (active) |
| CC(=O)NCCc1c[nH]c2ccc(O)cc12 | 92.2% (active) |
| Oc1ccc(Cn2cc[nH]c2=S)cc1 | 22.2% (active) |
| CCN(CC)CCOC(=O)C1(C2CCCCC2)CCCCC1 | 28.2% (active) |
| NC[C@@H]1O[C@H](c2ccccc2)Cc2c1ccc(O)c2O | 71.1% (active) |
| O=c1[nH]c2cc([N+](=O)[O-])c([N+](=O)[O-])cc2[nH]c1=O | 87% (active) |
| Cc1nc(N=NC2=[C+]C3=C(C=C([N+](=O)[O-])[C+]=C3S(=O)(=O)[O-])C(S(=O)(=O)[O-])=[C+]2)c(COP(=O)([O-])O)c(C=O)c1O | 53.8% (active) |
| CC[C@H](C)C(=O)O[C@H]1CCC=C2C=C[C@H](C)[C@H](CC[C@@H]3C[C@@H](O)CC(=O)O3)[C@H]21 | 8.8% (active) |
| Fc1ccc(CN(C2=NCCN2)c2c(Cl)cccc2Cl)cc1 | -1.5% |
| O=C(O)CCC(C(=O)O)N1C(=O)c2ccccc2C1=O (centres undefined) | -7.5% |
| CC(C)Cc1ccc(C(C)C(=O)O)cc1 (centres undefined) | -0.2% |
| C[C@H](CS)C(=O)N1CCC[C@H]1C(=O)O | -8.3% |
| N[C@H](C(=O)O)[C@H]1C[C@@H]1C(=O)O | 20.9% (active) |
| NC[C@H]1O[C@@H](n2cnc3c(N)ncnc32)[C@H](O)[C@@H]1O | 16.1% (active) |
| Cc1ccc(=O)n(-c2ccccc2)c1 | 2.4% (active) |
| CC(C)C[C@H](NC(=O)C1OC1C(=O)O)C(=O)NCCCCN=C(N)N (some centres undefined) | -7.9% |
| CC(C)N(CCC(=O)c1ccc2ccccc2c1)Cc1ccccc1 | 5.9% (active) |
| Nc1nc(N)c2nc(CNc3ccc(C(=O)NC(CCC(=O)O)C(=O)O)cc3)cnc2n1 (centres undefined) | 34.3% (active) |
| Fc1cccc(/C=N/N=C/c2cccc(F)c2)c1 | -1.8% |
| COc1ccccc1N1CCN(CCN(C(=O)c2ccc(I)cc2)c2ccccn2)CC1 | 28.5% (active) |

| Compound | inhibition |
| --- | --- |
| CCN(CC)CCNC(=O)c1ccc(NC(C)=O)cc1 | -4.7% |
| C=C[C@H]1CN2CC[C@@H]1C[C@H]2[C@@H](O)c1ccnc2ccc(OC)cc12 | -2.4% |
| Cc1cnc(C(=O)NCCc2ccc(S(=O)(=O)NC(=O)NC3CCCCC3)cc2)cn1 | -6.9% |
| O=C(O)CCC/C=C\C[C@@H]1[C@@H](/C=C/[C@H](O)C2Cc3ccccc3C2)[C@@H](F)C[C@@H]1O | -13.7% |
| C=CCc1cccc(/C=N/NC(=O)CN2CCN(Cc3ccccc3)CC2)c1O | 1.7% (active) |
| Cn1cnc2c1c(=O)[nH]c(=O)n2C | 0% |
| Cc1nn(-c2ccccc2)c(C)c1C=NN1CCN(Cc2ccccc2)CC1 | -0.7% |
| Cn1ccnc1 | 9.1% (active) |
| O=C(Nc1ccc([N+](=O)[O-])cc1Cl)c1cc(Cl)ccc1O | 11.3% (active) |
| NC1(C(=O)O)CCCCC1 | 12.2% (active) |
| COc1ccc(-c2cc3ncc(C)n3c(Nc3ncccc3C(N)=O)n2)cc1OC | 20.4% (active) |
| Cc1scc2c1N(C(=O)CN1CCN(C)CC1)c1ccccc1NC2=O | 1.1% (active) |
| COc1cc2c(c(OC)c1OC)-c1ccc(OC)c(=O)cc1[C@@H](NC(C)=O)CC2 | -1% |
| CCn1ccnc1CC1COc2ccccc2O1 (centres undefined) | -2.8% |
| Cn1ncc(S(=O)(=O)Cc2ccccc2)c(Br)c1=O | 11.5% (active) |
| C=C/C(C)=C/[C@@]1(C)SC(=O)C(C)=C1O | 13.4% (active) |
| Nc1ncnc2c1ncn2C1CCCC1 | 12.4% (active) |
| NCCCNCCSP(=O)(O)O | 7.6% (active) |
| CCN1CCCC1CNC(=O)c1cc(S(N)(=O)=O)ccc1OC (centres undefined) | -11.2% |
| Nc1ccc(-c2ccc3ccccc3n2)cc1 | 54.7% (active) |
| CNC[C@H](O)c1ccc(O)c(O)c1 | 53.5% (active) |
| CCCCCCCCCCCCCCSCC(=O)O | 9.4% (active) |
| S=C(S)N1CCCC1 | 86.2% (active) |
| O=c1c2ccccc2nc2n1CCc1c-2[nH]c2ccccc12 | 5.7% (active) |
| NC(=O)c1cccc(N)c1 | 19% (active) |

| Compound | inhibition |
| --- | --- |
| CNCC[C@H](Oc1ccc(C(F)(F)F)cc1)c1ccccc1 | 0.1% (active) |
| Oc1cc2c(cc1O)C(c1ccccc1)CNCC2 (centres undefined) | 57.5% (active) |
| CCC(C)N(C)C(=O)c1cc2ccccc2c(-c2ccccc2Cl)n1 (centres undefined) | 14% (active) |
| Nc1ncnc2c1ncn2[C@@H]1O[C@H](CO)[C@H](O)C1O (some centres undefined) | 13.8% (active) |
| Cn1c(=O)c2[nH]c(C3CCCC3)nc2n(C)c1=O | 7.5% (active) |
| C=CCN1CCc2c(cc(O)c(O)c2Cl)C(c2ccccc2)C1 (centres undefined) | 84.4% (active) |
| CCN1C(=O)C=CC1=O | 12.3% (active) |
| O=c1[nH]c2ccccc2c2ccccc12 | 10.9% (active) |
| O=C(O)C1CCNCC1 | 1.7% (active) |
| COc1cc(SC)ccc1C(=O)N1CCC(Cc2ccccc2)CC1 | -5.8% |
| NCCCCN=C(N)N | 15.4% (active) |
| CCN(CC)CCNC(=O)c1cc(S(C)(=O)=O)ccc1OC | 0.6% (active) |
| O=c1[nH]c(=O)n([C@H]2C[C@H](O)[C@@H](CO)O2)cc1/C=C/Br | 11.6% (active) |
| CC(=O)/C=C1\C(=O)N(C)c2ccccc21 | 4.3% (active) |
| CCn1cc(C(=O)O)c(=O)c2cc3c(cc21)OCO3 | -7.6% |
| COC(=O)C1=CO[C@@H](O)[C@@H]2C(CO)=CC[C@H]12 | 16.3% (active) |
| Nc1cc(=O)[nH]c(N)n1 | 11.6% (active) |
| c1cnc(N2CCN(Cc3ccc4c(c3)OCO4)CC2)nc1 | -5.6% |
| CSC(=N)N | 14.1% (active) |
| NC(N)=NC(=O)c1nc(Cl)c(N)nc1N | 20.2% (active) |
| COc1ccccc1N1CCN(CCCCNC(=O)c2ccc3ccccc3c2)CC1 | 36.1% (active) |
| O=C1CCC(c2ccc(-n3ccnc3)cc2)=NN1 | 10% (active) |
| NC(=NCc1ccccc1)NC(=O)c1nc(Cl)c(N)nc1N | 3.9% (active) |
| CC(C)NNC(=O)c1ccncc1 | 0.1% (active) |
